Inconclusive results are not listed. Calls of active or inactive are those of the source. Unless noted, the call rests on the fitted dose curve; in most records, active means well fitted curve in the direction sought with a large enough effect in the repeat runs; inconclusive means weak or mixed curves; inactive means no such curve, though single readings can be large; an effect the other way counts as inactive or inconclusive.
How the values were obtained:
[1] = molecular target: Peroxisome proliferator-activated receptor gamma (Homo sapiens) (UniProt P37231); assay: qHTS assay to identify small molecule antagonists of the peroxisome proliferator-activated receptor gamma (PPARg) signaling pathway (AID 743191; calls by dose curve; further: series mostly up to about 63 µM; nearly all actives have a fitted effect of over 30% in size)
Summary of the method: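 Beta-lactamase reporter under UAS control in HEK293H PPARg-bla cells; compound treatment 17 h at 37C. Read-out: fluorescence intensity after 1 h room-temperature incubation with LiveBLAzer B/G FRET substrate.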

[2] = qHTS assay to identify small molecule antagonists of the peroxisome proliferator-activated receptor gamma (PPARg) signaling pathway - cell viability counter screen (AID 743194); further: nearly all actives have a fitted effect of over 55% in size
Summary of the method: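 Viability was measured as CellTiter-Glo luminescence in GeneBLAzer PPARg UAS-bla HEK293H cells. These cells had been exposed 17 h at 37 C to compounds together with rosiglitazone at 50 nM final, with the beta-lactamase readout taken in the same wells.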

[3] = qHTS assay for small molecule agonists of the antioxidant response element (ARE) signaling pathway (AID 743202; active means well fitted activation curve with a large enough effect in the signal ratio in the repeat runs, not every such curve was filed as active; the % refers to the signal ratio)
Summary of the method: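 Quantitative high-throughput format in HepG2 cells bearing an integrated ARE-beta-lactamase reporter. Compound exposure lasted 16 h at 37 C, and fluorescence was read 2 h after adding LiveBLAzer B/G substrate at room temperature.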

[4] = qHTS assay for small molecule agonists of the antioxidant response element (ARE) signaling pathway - cell viability counter screen (AID 743203; calls by dose curve; further: nearly all actives have a fitted effect of over 55% in size)
Summary of the method: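 ARE-bla HepG2 cells were plated, rested 5 h at 37C/5% CO2, then exposed to compounds in DMSO for 16 h. Viability was read as CellTiter-Glo luminescence after 30 min at room temperature, in the same wells as the ARE screen.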

[5] = qHTS assay for small molecule activators of the heat shock response signaling pathway - cell viability counter screen (AID 743209); further: nearly all actives have a fitted effect of over 50% in size
Summary of the method: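 HSE-bla HeLa cells plated overnight, then exposed to Tox21 compounds (23 nL in DMSO) for 5 h at 37 C. After the bla reporter read, CellTiter-Glo was added in the same wells and luminescence read after 30 min at room temperature.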

[6] = qHTS assay for small molecule activators of the heat shock response signaling pathway (AID 743210; active means well fitted activation curve with a large enough effect in the signal ratio in the repeat runs, with a control signal flat, not every such curve was filed as active; the % refers to the signal ratio;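 further: HeLa cells with beta-lactamase reporter driven by heat shock elements; series mostly up to about 63 µM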)
Summary of the method: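 HeLa HSE-bla cells, overnight plating; cpd in DMSO 5 h, 37 C; LiveBLAzer B/G FRET substrate 2.5 h RT; fluorescence intensity read.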

[7] = qHTS assay to identify small molecule agonists of the peroxisome proliferator-activated receptor delta (PPARd) signaling pathway - cell viability counter screen (AID 743211); further: nearly all actives have a fitted effect of over 55% in size
Summary of the method: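 PPARd-bla HEK293H cells (UAS-beta-lactamase reporter) were treated with compounds for 17 h at 37 C. Viability was then read in the same wells by CellTiter-Glo luminescence after 30 min at room temperature.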

[8] = qHTS assay to identify small molecule agonists of the farnesoid-X-receptor (FXR) signaling pathway - cell viability counter screen (AID 743218); further: nearly all actives have a fitted effect of over 45% in size
Summary of the method: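 FXR-UAS-bla HEK 293T cells exposed to compounds for 16 h at 37C. Cytotoxicity read in the same wells by CellTiter-Glo luminescence after 30 min at room temperature, following the beta-lactamase FRET read.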

[9] = qHTS assay to identify small molecule antagonists of the farnesoid-X-receptor (FXR) signaling pathway - cell viability counter screen (AID 743221; active means well fitted cell-killing curve with a large enough effect in the repeat runs, not every such curve was filed as active; further: nearly all actives have a fitted effect of over 50% in size)
Summary of the method: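 FXR-UAS-bla HEK 293T cells were treated with test compounds plus chenodeoxycholic acid (50 uM final) for 16 h at 37 C. Cell viability in the same wells was then read as CellTiter-Glo luminescence after 30 min at room temperature.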

[10] = molecular target: Vitamin D3 receptor (Homo sapiens) (UniProt P11473); assay: qHTS assay to identify small molecule antagonists of the vitamin D receptor (VDR) signaling pathway (AID 743223; active means well fitted inhibition curve with a large enough effect in the signal ratio in the repeat runs, not every such curve was filed as active; the % refers to the signal ratio)
Summary of the method: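 VDR-bla cells were plated, incubated 4 h at 37C, then given compound and 1alpha,25-dihydroxyvitamin D3 (3 nM final). After 16 h at 37C, LiveBLAzer B/G FRET substrate was added for 2 h at room temperature and fluorescence read.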

[11] = qHTS assay to identify small molecule that activate the aryl hydrocarbon receptor (AhR) signaling pathway - cell viability counter screen (AID 743086);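 further: HepG2 liver cells carrying the AhR DRE luciferase reporter; series mostly up to about 70 µM; nearly all actives have a fitted effect of over 45% in size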
Summary of the method: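 Cytotoxicity counter screen: CellTiter-Fluor signal (30 min, 37 C) in 4000 HepG2 cells/well carrying the DRE-luciferase reporter, following 24 h compound exposure at 37 C.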

[12] = qHTS assay to identify small molecule antagonists of the peroxisome proliferator-activated receptor delta (PPARd) signaling pathway - cell viability counter screen (AID 743213); further: nearly all actives have a fitted effect of over 50% in size
Summary of the method: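 PPARd-bla HEK293H cells were treated with compounds plus agonist L165041 (300 nM final) for 17 h at 37 C. Viability was then read in the same wells by CellTiter-Glo luminescence after 30 min at room temperature.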

[13] = molecular target: Peroxisome proliferator-activated receptor delta (Homo sapiens) (UniProt Q03181); assay: qHTS assay to identify small molecule antagonists of the peroxisome proliferator-activated receptor delta (PPARd) signaling pathway (AID 743215; active means well fitted inhibition curve with a large enough effect in the signal ratio in the repeat runs, not every such curve was filed as active; the % refers to the signal ratio;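 further: cells stimulated with agonist L165041 at 300 nM final during compound exposure; series mostly up to about 62 µM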)
Summary of the method: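 PPARd-bla HEK293H cells (UAS-bla reporter) preincubated 5 h, then given compound plus 300 nM final L165041 agonist for 17 h at 37 C. Beta-lactamase activity read by LiveBLAzer B/G FRET substrate fluorescence after 2 h at room temperature.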

[14] = molecular target: Vitamin D3 receptor (Homo sapiens) (UniProt P11473); assay: qHTS assay to identify small molecule agonists of the vitamin D receptor (VDR) signaling pathway (AID 743222; calls by dose curve)
Summary of the method: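 VDR-bla cells plated 4 h at 37 C, then exposed to compounds for 16 h at 37 C. Beta-lactamase reporter activity measured by fluorescence after 2 h room-temperature loading with LiveBLAzer B/G FRET substrate.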

[15] = molecular target: Peroxisome proliferator-activated receptor delta (Homo sapiens) (UniProt Q03181); assay: qHTS assay to identify small molecule agonists of the peroxisome proliferator-activated receptor delta (PPARd) signaling pathway (AID 743212; calls by dose curve)
Summary of the method: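 HEK293H PPARd-bla cells; 5 h preincubation 37 C/5% CO2; compound (DMSO) 37 C; LiveBLAzer B/G FRET substrate 2 h RT; fluorescence intensity.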

[16] = molecular target: Bile acid receptor (Homo sapiens) (UniProt Q96RI1); assay: qHTS assay to identify small molecule agonists of the farnesoid-X-receptor (FXR) signaling pathway (AID 743220; active means well fitted activation curve with a large enough effect in the signal ratio in the repeat runs, not every such curve was filed as active; the % refers to the signal ratio)
Summary of the method: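 Beta-lactamase reporter under UAS control in GeneBLAzer FXR HEK 293T cells (5000/well) measured with LiveBLAzer FRET substrate after 2 h at room temperature. Compound exposure lasted 16 h at 37C.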

Measured: Potency

Chain of Vitamin D3 receptor (Homo sapiens) (P11473 whole entry, looked up): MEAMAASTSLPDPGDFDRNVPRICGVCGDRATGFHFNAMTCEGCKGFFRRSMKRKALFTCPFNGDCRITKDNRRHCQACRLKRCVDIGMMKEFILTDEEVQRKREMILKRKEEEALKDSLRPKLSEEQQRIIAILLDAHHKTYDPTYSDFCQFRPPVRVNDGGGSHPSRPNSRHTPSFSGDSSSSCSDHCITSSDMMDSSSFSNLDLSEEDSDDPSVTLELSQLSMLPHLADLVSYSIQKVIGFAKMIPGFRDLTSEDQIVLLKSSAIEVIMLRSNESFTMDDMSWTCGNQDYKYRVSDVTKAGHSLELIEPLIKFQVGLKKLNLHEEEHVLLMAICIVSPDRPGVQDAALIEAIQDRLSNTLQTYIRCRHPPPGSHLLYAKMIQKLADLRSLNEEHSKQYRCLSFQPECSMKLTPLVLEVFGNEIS
Chain of Peroxisome proliferator-activated receptor gamma (Homo sapiens) (P37231 whole entry, looked up): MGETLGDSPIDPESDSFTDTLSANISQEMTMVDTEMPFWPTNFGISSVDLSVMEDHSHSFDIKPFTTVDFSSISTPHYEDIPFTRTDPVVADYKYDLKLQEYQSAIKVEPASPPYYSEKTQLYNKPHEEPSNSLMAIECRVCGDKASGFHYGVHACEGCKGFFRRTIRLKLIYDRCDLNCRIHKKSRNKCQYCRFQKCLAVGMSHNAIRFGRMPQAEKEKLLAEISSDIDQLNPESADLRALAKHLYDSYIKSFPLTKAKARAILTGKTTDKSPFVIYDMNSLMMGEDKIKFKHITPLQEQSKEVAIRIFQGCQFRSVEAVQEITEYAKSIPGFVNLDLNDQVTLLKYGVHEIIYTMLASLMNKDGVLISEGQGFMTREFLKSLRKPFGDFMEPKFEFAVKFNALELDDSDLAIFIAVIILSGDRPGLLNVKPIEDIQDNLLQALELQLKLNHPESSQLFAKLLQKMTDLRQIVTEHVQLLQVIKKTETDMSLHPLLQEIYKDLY
Chain of Peroxisome proliferator-activated receptor delta (Homo sapiens) (Q03181 whole entry, looked up): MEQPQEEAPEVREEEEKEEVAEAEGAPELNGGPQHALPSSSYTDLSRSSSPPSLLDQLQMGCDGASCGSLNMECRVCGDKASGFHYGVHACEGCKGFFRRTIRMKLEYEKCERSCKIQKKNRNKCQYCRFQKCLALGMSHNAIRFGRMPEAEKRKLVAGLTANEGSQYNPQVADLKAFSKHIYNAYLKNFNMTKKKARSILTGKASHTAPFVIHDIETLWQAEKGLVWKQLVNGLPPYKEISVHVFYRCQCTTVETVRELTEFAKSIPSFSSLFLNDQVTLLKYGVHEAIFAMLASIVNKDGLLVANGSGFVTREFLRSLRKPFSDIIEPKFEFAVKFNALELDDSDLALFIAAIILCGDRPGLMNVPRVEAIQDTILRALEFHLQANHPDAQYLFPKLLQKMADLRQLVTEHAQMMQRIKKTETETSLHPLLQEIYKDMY
Chain of Bile acid receptor (Homo sapiens) (Q96RI1 whole entry, looked up): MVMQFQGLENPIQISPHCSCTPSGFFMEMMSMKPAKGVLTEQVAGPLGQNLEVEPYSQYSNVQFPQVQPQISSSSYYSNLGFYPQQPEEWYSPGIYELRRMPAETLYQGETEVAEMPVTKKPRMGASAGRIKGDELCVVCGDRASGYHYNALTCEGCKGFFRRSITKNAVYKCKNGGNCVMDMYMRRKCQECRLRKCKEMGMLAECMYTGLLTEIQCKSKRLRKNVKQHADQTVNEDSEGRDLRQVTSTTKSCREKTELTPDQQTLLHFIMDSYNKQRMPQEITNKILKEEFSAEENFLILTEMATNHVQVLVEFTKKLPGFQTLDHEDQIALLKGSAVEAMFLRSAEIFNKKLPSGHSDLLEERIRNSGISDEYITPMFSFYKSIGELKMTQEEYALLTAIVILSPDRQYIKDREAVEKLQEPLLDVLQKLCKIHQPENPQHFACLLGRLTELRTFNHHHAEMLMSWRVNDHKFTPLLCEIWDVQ

CCOC(=O)C(O)c1ccccc1 (stereo not given)
not listed: [11] | [12] | [13] | [14] | [15] | [16]
inactive: all other assays above

CCC(C)c1cc(C(C)(C)C)c(O)c(C(C)(C)C)c1 (stereo not given)
inactive: [11] | [2] | [4] | [12] | [13] | [9] | [14]

COc1ccc2cccc(CCNC(C)=O)c2c1
not listed: [8] | [11] | [13] | [15] | [16]
inactive: all other assays above

CN(C)CCN(Cc1ccsc1)c1ccccn1
inactive: [2] | [3] | [4] | [5] | [7] | [12] | [8] | [9] | [14]

Cc1ccc(C(C)OC(=O)C2(C)CCC(C(=O)O)C2(C)C)cc1 (stereo not given)
inactive: [3] | [4] | [5] | [6] | [15] | [8] | [9] | [14]

Nc1ccccc1S(=O)(=O)c1ccccc1
not listed: [1] | [3] | [7] | [10] | [13] | [15]
inactive: all other assays above

— PubChem BioAssay (Tox21)
